The target in test [1] is Hepatocyte nuclear factor 3-beta (Homo sapiens) (UniProt Q9Y261). Kind of test: ATG_FoxA2_CIS: Attagene CIS-FACTORIAL HepG2 Assay for human Forkhead box A2 (FOXA2) (AID 2282942). To be noted: HepG2 cis-reporter transcription factor activity, 24 h; actives raise or lower the signal. Summed up:
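Endogenous transcription factor activity was read in HepG2 cells carrying transiently transfected cis-promoter reporter units. After 24 h dosing, reporter mRNA was quantified by RT-PCR and capillary electrophoresis, and values fitted bidirectionally versus DMSO.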

The target of test [2] is Heat shock factor protein 1 (Homo sapiens) (UniProt Q00613). Kind of test: ATG_HSE_CIS: Attagene CIS-FACTORIAL HepG2 Assay for human Heat Shock Transcription Factor 1 (HSE) (AID 2282953). To be noted: HepG2 HSE cis-reporter, Attagene RNA transcription; actives raise or lower the signal. The method in brief: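 HepG2 cells transfected with cis-promoter reporter units sensing endogenous transcription factor activity; reporter mRNA quantified 24 h post-dose by RT-PCR and capillary electrophoresis of 6-FAM-labelled products. Bidirectional fitting against DMSO.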
Sequence of Heat shock factor protein 1 (Homo sapiens) (Q00613 whole entry, looked up): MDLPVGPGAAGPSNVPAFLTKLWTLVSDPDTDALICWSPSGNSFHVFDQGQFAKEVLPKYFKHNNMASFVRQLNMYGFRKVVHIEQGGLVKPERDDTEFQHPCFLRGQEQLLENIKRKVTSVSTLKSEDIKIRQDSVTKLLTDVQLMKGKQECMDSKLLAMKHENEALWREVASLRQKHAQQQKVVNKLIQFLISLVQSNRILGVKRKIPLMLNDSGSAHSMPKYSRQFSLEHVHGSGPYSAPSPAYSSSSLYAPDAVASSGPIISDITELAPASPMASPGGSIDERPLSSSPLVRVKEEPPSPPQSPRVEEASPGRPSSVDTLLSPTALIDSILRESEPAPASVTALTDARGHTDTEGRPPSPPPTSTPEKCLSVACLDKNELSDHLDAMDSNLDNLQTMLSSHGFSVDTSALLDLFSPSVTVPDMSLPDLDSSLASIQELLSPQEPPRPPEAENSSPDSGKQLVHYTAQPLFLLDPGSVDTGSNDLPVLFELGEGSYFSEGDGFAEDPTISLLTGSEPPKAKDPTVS

Test [3] in a line: ATG_RORE_CIS: Attagene CIS-FACTORIAL HepG2 Assay for human RAR-related Orphan Receptor Element (RORE) (AID 2282959). As to conditions: HepG2 Attagene cis-factorial RORE reporter, mRNA; actives raise or lower the signal. The method in brief: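 Cells were HepG2 carrying transfected cis-regulated reporter constructs, dosed for 24 hours. Total RNA was reverse-transcribed and reporter cDNA amplified, fluorescently labeled and sized by capillary electrophoresis. Activity was fitted bidirectionally relative to DMSO.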

Test [4] in a line: ATG_Sox_CIS: Attagene CIS-FACTORIAL HepG2 Assay for human SRY-box transcription factor (SOX) (AID 2282960). As to conditions: HepG2 Attagene cis-factorial SOX reporter, mRNA; actives raise or lower the signal. The method in brief: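 Transient MRTU transfection of HepG2; 24 h compound incubation; TriZol RNA, oligo(dT) RT, PCR, 6-FAM primer extension, HpaI cut, CE. Bidirectional fit, DMSO = baseline.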

The target of test [5] is Transcription factor Sp1 (Homo sapiens) (UniProt P08047). Briefly: ATG_Sp1_CIS: Attagene CIS-FACTORIAL HepG2 Assay for human Specificity Protein 1 (Sp1) (AID 2282961). To be noted: HepG2 Sp1 cis-reporter transcription, actives raise or lower the signal. Summed up: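 Endogenous Sp1 activity was gauged in human liver HepG2 cells bearing transfected reporter units under a cis-regulating promoter. After 24 h dosing, reporter mRNA was quantified by RT-PCR with capillary electrophoresis, and activity fitted bidirectionally versus DMSO.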
Sequence of Transcription factor Sp1 (Homo sapiens) (P08047 whole entry, looked up): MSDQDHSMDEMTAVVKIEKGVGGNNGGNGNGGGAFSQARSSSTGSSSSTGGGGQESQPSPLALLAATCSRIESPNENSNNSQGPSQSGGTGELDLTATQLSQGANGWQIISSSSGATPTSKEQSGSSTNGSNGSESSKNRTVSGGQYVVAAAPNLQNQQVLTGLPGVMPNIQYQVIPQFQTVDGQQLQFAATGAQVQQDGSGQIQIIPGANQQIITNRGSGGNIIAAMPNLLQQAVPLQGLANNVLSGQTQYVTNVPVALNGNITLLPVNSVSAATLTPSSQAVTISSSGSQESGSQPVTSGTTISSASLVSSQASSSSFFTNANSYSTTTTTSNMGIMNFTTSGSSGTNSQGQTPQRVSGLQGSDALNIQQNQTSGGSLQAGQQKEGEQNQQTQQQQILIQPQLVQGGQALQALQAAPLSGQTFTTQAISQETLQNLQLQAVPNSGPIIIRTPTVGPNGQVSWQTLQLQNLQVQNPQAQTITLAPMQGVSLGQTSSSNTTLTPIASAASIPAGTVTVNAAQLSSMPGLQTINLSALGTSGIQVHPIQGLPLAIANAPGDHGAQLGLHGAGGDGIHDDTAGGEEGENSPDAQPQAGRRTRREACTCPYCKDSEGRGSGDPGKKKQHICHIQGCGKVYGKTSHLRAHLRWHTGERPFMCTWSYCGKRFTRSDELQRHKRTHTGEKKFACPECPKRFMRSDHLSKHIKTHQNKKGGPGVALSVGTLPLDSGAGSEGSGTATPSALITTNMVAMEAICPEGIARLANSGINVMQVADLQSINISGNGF

Test [6] in a line: ATG_SREBP_CIS: Attagene CIS-FACTORIAL HepG2 Assay for human Sterol Regulatory Element Binding (SREBP) (AID 2282962). As to conditions: HepG2 Attagene cis-factorial SREBP reporter, mRNA; actives raise or lower the signal. Summed up: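 In this cis-format assay, HepG2 liver cells express reporters controlled by promoter elements responsive to native transcription factors. Exposure lasts 24 h; reporter mRNA fluorescence from capillary electrophoresis gives the signal, fitted bidirectionally against DMSO.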

Test [7] concerns the target Signal transducer and activator of transcription 3 (Homo sapiens) (UniProt P40763). Briefly: ATG_STAT3_CIS: Attagene CIS-FACTORIAL HepG2 Assay for human Signal Transducer and Activator of Transcription 3 (STAT3) (AID 2282963). As to conditions: HepG2, Attagene cis-factorial STAT3 reporter transcription; actives raise or lower the signal. The method in brief: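 Readout: fluorescent reporter mRNA fragments resolved by capillary electrophoresis. Setup: HepG2 transfected with MRTUs reporting endogenous transcription-factor activity, dosed 24 h. Gain or loss of signal fitted bidirectionally against DMSO control.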

Test [8] in a line: ATG_TA_CIS: Attagene CIS-FACTORIAL HepG2 Assay for human TA Basal Promoter (AID 2282964). To be noted: HepG2 Attagene CIS-factorial TA basal promoter reporter; actives raise or lower the signal. Summed up: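 HepG2 cells transiently transfected with multiple reporter units under cis promoter elements, reporting endogenous transcription factor activity; this endpoint tracks the TA basal promoter as background control. Reporter mRNA after 24 h dosing measured by RT-PCR/capillary electrophoresis; bidirectional fits versus DMSO.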

A short description of test [9]: ATG_TCF_b_cat_CIS: Attagene CIS-FACTORIAL HepG2 Assay for human T-Cell-Factor with beta-catenin (TCF/b-cat) (AID 2282965). To be noted: HepG2 TCF/beta-catenin cis-reporter transcription, actives raise or lower the signal. Summed up:
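HepG2 cells transiently transfected with cis-promoter-driven multiplexed reporter units; reporter mRNA measured 24 h after dosing by RT-PCR, FAM labelling, HpaI digestion and capillary electrophoresis. Bidirectional fitting relative to DMSO baseline.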

Test [10] is described as follows: ATG_TAL_CIS: Attagene CIS-FACTORIAL HepG2 Assay for human TAL Basal Promoter (AID 2282966).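 Note: background control endpoint measuring basal TAL promoter reporter mRNA not a specific factor.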 As to conditions: HepG2 Attagene cis-factorial TAL promoter reporter; actives raise or lower the signal. The method in brief: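 Human hepatoma HepG2 cells, transfected with promoter-regulated reporter units, were treated 24 h. Reporter transcript levels, measured through RT-PCR and capillary electrophoresis, were fitted for gain or loss relative to DMSO.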

A short description of test [11]: ATG_VDRE_CIS: Attagene CIS-FACTORIAL HepG2 Assay for human Vitamin D Receptor Element (VDRE) (AID 2282968). As to conditions: HepG2 VDRE cis-reporter transcription, actives raise or lower the signal. The method in brief: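 Transient MRTU transfection of HepG2, 24 h compound exposure. Readout: reporter transcripts via RT-PCR and capillary electrophoresis, fluorescence. Bidirectional fit vs DMSO.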

Test [12] concerns the target Transcriptional activator Myb (Homo sapiens) (UniProt P10242). Kind of test: ATG_Myb_CIS: Attagene CIS-FACTORIAL HepG2 Assay for human Myeloblastosis (Myb) Proto-Oncogene Transcription Factor (AID 2282986). As to conditions: HepG2 Attagene CIS-FACTORIAL Myb reporter transcription; actives raise or lower the signal. Summed up: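 Steps: transfect HepG2 with cis-regulated reporter units; dose with chemical for 24 h; isolate RNA, reverse-transcribe, PCR-amplify and FAM-label reporter sequences; digest with HpaI; resolve by capillary electrophoresis. Activity fitted in both directions relative to DMSO.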

The target in test [13] is Nuclear respiratory factor 1 (Homo sapiens) (UniProt Q16656). Briefly: ATG_NRF1_CIS: Attagene CIS-FACTORIAL HepG2 Assay for human Nuclear Respiratory Factor 1 (NRF1) Orphan Gene (AID 2282987). As to conditions: HepG2 NRF1 cis-element reporter, Attagene multiplex; actives raise or lower the signal. The method in brief:
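Fluorescence intensity of labelled reporter cDNA fragments, resolved by capillary electrophoresis, served as readout for NRF1 cis-element activity. Transiently transfected HepG2 cells were dosed for 24 hours; activity in either direction was fitted against DMSO negative control.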

Test [14] in a line: ATG_NFI_CIS: Attagene CIS-FACTORIAL HepG2 Assay for human Nuclear Factor I (NFI) (AID 2282989). As to conditions: HepG2 cis-regulatory reporter, NFI response element transcription; actives raise or lower the signal. Summed up: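 Endogenous TF activity in HepG2 cells transiently transfected with cis-element-driven multiplexed reporter units, read 24 h after dosing. Reporter mRNA quantified by RT-PCR, 6-FAM labelling, HpaI digestion and capillary electrophoresis; bidirectional fit versus DMSO.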

The target in test [15] is Myc proto-oncogene protein (Homo sapiens) (UniProt P01106). Kind of test: ATG_Myc_CIS: Attagene CIS-FACTORIAL HepG2 Assay for human Myelocytomatosis (Myc) Proto-Oncogene Transcription Factor (AID 2282990). To be noted: HepG2, Attagene cis-reporter transcription factor activity; actives raise or lower the signal. Summed up: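 Transiently transfected HepG2 cells bearing cis-promoter reporter units for endogenous transcription factors; 24 h exposure. Reporter mRNA measured by RT-PCR, 6-FAM primer extension, HpaI cut and capillary electrophoresis; bidirectional fit relative to DMSO.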
Sequence of Myc proto-oncogene protein (Homo sapiens) (P01106 whole entry, looked up): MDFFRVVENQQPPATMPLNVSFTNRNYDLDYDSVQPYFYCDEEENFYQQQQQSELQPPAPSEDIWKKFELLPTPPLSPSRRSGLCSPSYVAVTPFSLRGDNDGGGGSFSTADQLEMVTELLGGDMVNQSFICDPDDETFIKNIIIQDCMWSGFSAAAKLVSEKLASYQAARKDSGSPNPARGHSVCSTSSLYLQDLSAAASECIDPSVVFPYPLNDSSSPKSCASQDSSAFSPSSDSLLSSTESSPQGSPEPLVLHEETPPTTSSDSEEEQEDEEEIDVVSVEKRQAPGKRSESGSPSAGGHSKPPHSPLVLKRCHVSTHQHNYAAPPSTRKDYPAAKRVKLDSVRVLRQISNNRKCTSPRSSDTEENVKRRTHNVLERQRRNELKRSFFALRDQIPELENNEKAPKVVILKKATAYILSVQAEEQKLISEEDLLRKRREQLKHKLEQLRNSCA

Test [16] in a line: ATG_NRF2_ARE_CIS: Attagene CIS-FACTORIAL HepG2 Assay for human Nuclear Factor Erythroid 2 Related Factor 2 (NFR2) response to Antioxidant Response Elements (ARE) (AID 2282992). To be noted: HepG2 Attagene ARE/NRF2 reporter, transcription factor activity; actives raise or lower the signal. The method in brief:
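Using transiently transfected HepG2 cells exposed for 24 h, reporter mRNA levels were determined by RT-PCR with fluorescent primer extension and capillary electrophoresis, analysed for gain or loss of signal against DMSO.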

A short description of test [17]: ATG_Oct_MLP_CIS: Attagene CIS-FACTORIAL HepG2 Assay for human Octamer-Binding Transcription Factor (Oct) (AID 2282993). As to conditions: HepG2 Attagene cis-factorial Oct reporter, mRNA; actives raise or lower the signal. Summed up:
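HepG2 cells transiently transfected with cis-element-driven reporter transcription units (endogenous TF activity); 24 h compound exposure. Reporter mRNA quantified by RT-PCR, 6-FAM labelling, HpaI digestion and capillary electrophoresis; bidirectional fit versus DMSO baseline.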

Test [18] has as its target Cellular tumor antigen p53 (Homo sapiens) (UniProt P04637). Briefly: ATG_p53_CIS: Attagene CIS-FACTORIAL HepG2 Assay for human p53 Transcription Factor (AID 2282994). To be noted: HepG2 p53 cis-element reporter, Attagene mRNA; actives raise or lower the signal. The method in brief: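 In HepG2 cells, reporter transcription units under cis-regulatory promoters were transiently introduced. Following 24 h treatment, RNA was processed to labelled, digested cDNA fragments read by capillary electrophoresis; fitting was bidirectional versus DMSO.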

The target of test [19] is Nuclear receptor subfamily 1 group I member 2 (Homo sapiens) (UniProt O75469). Kind of test: ATG_PXR_TRANS: Attagene TRANS-FACTORIAL HepG2 Assay for human Pregnane X Receptor (PXR) (AID 2283008; active = hit-call score of the fitted dose curve at least 0.9, where 1 is the maximum). Summed up:
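Multiplexed TRANS reporter panel in HepG2; this component tracks PXR-Gal4-driven reporter mRNA after 24 h dosing, measured by RT-PCR with capillary electrophoresis fluorescence, fitted against DMSO.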

Test [20] is described as follows: ATG_XTT_Cytotoxicity: Cytotoxicity Assessment in the Attagene TRANS-FACTORIAL HepG2 Assay (AID 2283584; active = hit-call score of the fitted dose curve at least 0.9, where 1 is the maximum). Summed up:
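24 h chemical exposure of reporter-transfected HepG2; XTT signal loss vs DMSO indicates cytotoxicity.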

Results filed as inconclusive are left out. Activity calls are given as the source filed them. Rule for the calls, unless noted: active = hit-call score of the fitted dose curve at least 0.9, where 1 is the maximum; inactive = score below 0.9.

In general, AC50 refers to the concentration at which the activity in the assay is half-maximal.

Sequence of Nuclear receptor subfamily 1 group I member 2 (Homo sapiens) (O75469 whole entry, looked up, the tested form may be a part): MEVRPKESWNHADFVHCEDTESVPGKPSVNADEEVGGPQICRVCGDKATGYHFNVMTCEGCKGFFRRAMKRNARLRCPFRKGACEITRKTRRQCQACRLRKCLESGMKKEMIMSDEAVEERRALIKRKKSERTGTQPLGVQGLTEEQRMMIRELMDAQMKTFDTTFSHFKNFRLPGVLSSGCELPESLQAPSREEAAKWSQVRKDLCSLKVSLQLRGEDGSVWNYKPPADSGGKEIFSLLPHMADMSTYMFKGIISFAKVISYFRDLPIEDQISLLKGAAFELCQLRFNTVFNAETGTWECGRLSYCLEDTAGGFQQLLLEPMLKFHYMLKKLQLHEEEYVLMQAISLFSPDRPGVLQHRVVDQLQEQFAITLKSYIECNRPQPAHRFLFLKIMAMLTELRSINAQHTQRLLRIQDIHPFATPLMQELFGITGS
Sequence of Cellular tumor antigen p53 (Homo sapiens) (P04637 whole entry, looked up, the tested form may be a part): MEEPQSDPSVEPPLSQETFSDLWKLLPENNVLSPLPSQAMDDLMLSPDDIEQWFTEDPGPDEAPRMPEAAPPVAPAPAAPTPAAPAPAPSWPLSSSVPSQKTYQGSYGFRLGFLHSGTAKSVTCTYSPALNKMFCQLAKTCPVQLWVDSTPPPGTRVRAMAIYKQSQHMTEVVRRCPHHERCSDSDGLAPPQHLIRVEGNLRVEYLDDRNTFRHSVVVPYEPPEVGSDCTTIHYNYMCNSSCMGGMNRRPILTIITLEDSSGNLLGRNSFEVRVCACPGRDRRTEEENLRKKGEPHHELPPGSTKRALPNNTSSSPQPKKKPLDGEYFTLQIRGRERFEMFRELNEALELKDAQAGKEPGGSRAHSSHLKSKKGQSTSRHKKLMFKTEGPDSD
Sequence of Nuclear respiratory factor 1 (Homo sapiens) (Q16656 whole entry, looked up, the tested form may be a part): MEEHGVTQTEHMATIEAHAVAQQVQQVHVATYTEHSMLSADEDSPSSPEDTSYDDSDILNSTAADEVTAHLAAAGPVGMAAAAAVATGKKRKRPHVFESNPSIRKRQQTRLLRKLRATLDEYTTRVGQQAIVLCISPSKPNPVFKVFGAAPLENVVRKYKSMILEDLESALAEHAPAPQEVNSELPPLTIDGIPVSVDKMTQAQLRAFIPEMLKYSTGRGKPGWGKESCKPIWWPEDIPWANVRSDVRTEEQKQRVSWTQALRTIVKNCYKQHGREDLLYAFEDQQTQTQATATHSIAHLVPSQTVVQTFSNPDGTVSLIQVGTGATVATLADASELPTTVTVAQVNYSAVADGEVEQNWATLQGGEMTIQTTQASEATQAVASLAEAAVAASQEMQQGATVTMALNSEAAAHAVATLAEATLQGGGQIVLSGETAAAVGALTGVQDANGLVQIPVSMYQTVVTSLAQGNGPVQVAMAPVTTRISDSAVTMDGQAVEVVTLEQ
Sequence of Hepatocyte nuclear factor 3-beta (Homo sapiens) (Q9Y261 whole entry, looked up): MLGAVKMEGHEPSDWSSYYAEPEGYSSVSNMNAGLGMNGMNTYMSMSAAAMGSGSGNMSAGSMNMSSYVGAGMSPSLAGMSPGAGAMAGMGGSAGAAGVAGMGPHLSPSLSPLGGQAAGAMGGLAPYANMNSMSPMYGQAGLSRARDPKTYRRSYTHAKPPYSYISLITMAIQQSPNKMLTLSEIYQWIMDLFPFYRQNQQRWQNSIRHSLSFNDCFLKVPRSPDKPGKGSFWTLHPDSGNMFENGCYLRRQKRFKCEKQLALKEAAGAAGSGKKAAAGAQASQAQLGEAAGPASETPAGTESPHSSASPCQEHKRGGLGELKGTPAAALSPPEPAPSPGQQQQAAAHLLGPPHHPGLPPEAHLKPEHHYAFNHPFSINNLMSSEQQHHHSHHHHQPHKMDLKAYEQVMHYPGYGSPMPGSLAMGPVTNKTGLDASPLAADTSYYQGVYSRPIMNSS
Sequence of Transcriptional activator Myb (Homo sapiens) (P10242 whole entry, looked up): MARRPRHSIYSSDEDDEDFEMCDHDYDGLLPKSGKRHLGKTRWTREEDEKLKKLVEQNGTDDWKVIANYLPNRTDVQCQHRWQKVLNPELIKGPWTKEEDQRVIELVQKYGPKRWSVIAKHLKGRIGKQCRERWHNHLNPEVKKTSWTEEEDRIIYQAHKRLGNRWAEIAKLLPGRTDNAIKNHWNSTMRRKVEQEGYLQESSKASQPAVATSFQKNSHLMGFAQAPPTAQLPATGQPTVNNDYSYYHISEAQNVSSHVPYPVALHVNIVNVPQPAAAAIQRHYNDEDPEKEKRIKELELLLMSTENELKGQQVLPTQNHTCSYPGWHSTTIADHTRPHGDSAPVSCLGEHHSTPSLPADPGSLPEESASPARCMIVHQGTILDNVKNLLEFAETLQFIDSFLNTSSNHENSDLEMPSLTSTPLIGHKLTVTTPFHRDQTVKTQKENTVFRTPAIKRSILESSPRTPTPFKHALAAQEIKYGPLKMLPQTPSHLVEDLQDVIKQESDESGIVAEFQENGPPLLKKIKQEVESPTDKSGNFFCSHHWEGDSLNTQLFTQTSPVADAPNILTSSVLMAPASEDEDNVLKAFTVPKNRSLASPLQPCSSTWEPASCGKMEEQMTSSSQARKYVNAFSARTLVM
Sequence of Signal transducer and activator of transcription 3 (Homo sapiens) (P40763 whole entry, looked up, the tested form may be a part): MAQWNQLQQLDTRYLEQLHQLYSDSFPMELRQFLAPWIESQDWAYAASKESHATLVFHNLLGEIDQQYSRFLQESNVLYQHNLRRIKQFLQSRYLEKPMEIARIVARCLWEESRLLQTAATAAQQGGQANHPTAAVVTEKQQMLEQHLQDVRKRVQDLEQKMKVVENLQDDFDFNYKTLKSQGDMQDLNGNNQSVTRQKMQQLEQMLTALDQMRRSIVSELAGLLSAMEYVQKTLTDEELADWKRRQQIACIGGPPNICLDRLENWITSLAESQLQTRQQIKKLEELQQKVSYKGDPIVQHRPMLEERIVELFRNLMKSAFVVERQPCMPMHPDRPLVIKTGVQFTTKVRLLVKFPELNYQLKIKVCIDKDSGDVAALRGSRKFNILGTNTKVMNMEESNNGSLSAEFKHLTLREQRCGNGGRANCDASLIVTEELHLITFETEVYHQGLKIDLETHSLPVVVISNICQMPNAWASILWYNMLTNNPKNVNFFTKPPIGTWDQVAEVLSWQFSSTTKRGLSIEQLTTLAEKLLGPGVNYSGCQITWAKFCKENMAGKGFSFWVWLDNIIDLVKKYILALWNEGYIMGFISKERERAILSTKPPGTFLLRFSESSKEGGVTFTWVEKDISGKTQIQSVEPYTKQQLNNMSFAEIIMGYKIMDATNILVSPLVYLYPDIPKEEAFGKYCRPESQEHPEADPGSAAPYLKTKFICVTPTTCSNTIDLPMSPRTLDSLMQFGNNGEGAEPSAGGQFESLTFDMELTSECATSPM

As for `CC1=NN(c2cc(Cl)c(S(=O)(=O)O)cc2Cl)C(=O)C1N=Nc1ccc(S(=O)(=O)O)cc1` (centres undefined), the outcome in test [1], in test [2], in [3], in test [4], in [5] and in [6] was inactive. In addition, the outcome in test [7], in test [8], in [9], in test [10], in test [11] and in test [12] was inactive. Further, the outcome in test [13], in test [14], in test [15], in test [16], in test [17] and in [18] was inactive. The compound was classed as inactive in [19] and in [20].
Turning to `CC(O)(P(=O)(O)O)P(=O)(O)O`, the outcome in test [1], in [2], in test [4], in test [5], in test [6] and in test [7] was inactive. Also, the call in [8], in test [9], in test [10], in [12], in [13] and in test [14] was inactive. For the same compound, the compound was classed as inactive in test [15], in test [16], in [17] and in test [20].
On to `OCCN(CCO)c1cccc(Cl)c1`, for which the compound was classed as inactive in test [1], in test [2], in test [3], in [4], in test [5] and in test [6]. Besides, the compound was classed as inactive in [7], in test [8], in [9], in test [10], in [11] and in test [12]. Besides, the call in test [13], in test [14], in [15], in test [17], in test [18] and in [19] was inactive. Besides, the compound was classed as inactive in test [20]. The AC50 in [16] was 175 µM (active).
For the compound `CC1=C(CC(=O)O)c2cc(F)ccc2/C1=C\c1ccc(S(C)=O)cc1` (centres undefined), the result in [1], in [3], in test [4], in test [5], in [6] and in test [7] was inactive. The call in test [8], in test [9], in test [10], in test [12], in test [13] and in test [14] was inactive. Further, the compound was called inactive in test [15], in [17] and in test [18]. Moreover, the half-maximal activity concentration (AC50) in test [2] is 180 µM (active); in test [16], 23 µM (active); in test [19], 26.5 µM (active).
